Data as given in PubChem BioAssay (EPA / NIEHS).
Records with an inconclusive call do not appear. The source made the active and inactive calls. The calls were made as follows, unless noted: active = hit-call score of the fitted dose curve at least 0.9, where 1 is the maximum; inactive = score below 0.9.

Experiment: CCTE_Shafer_MEA_dev_bursting_electrodes_number: CCTE's Neural Network Formation Assay for Number of Bursting Electrodes, Shafer Lab (AID 2284043; active = hit-call score of the fitted dose curve at least 0.9, where 1 is the maximum;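 as to AC50: potency is for loss of bursting electrodes relative to DMSO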)
Summary of the method: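 Primary rat cortical neurons plated on 16-electrode MEA wells, exposed from day 0 with compound renewed at DIV 5 and 9. Electrodes bursting ≥1 burst per 2 min counted on days 5, 7, 9 and 12; trapezoidal AUC across days, fitted for loss versus DMSO.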

Structure (SMILES) | outcome | AC50
O=S(=O)(O)C(F)(F)C(F)(F)C(F)(F)C(F)(F)C(F)(F)C(F)(F)F | inactive | –
CCC(C)(c1ccc(O)cc1)c1ccc(O)cc1 | – | 3.23 µM (active)
c1cc2ccc3cccc4ccc(c1)c2c34 | inactive | –
ClC1=C(Cl)[C@]2(Cl)[C@@H]3[C@H]4C[C@H]([C@@H]5O[C@H]45)[C@@H]3[C@@]1(Cl)C2(Cl)Cl | inactive | –

Experiment: CCTE_Shafer_MEA_dev_per_burst_interspike_interval: CCTE's Neural Network Formation Assay for Burst Interspike Interval, Shafer Lab (AID 2284044);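 also: mean spike spacing inside bursts as AUC over recordings on days 5 7 9 12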
Summary of the method: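 Mean interspike interval within single-electrode bursts, averaged over bursting electrodes, from rat cortical cultures on MEA plates recorded on days 5, 7, 9 and 12. Continuous compound exposure from plating; trapezoidal AUC fitted downward relative to DMSO.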

Structure (SMILES) | outcome
O=S(=O)(O)C(F)(F)C(F)(F)C(F)(F)C(F)(F)C(F)(F)C(F)(F)F | inactive
CCC(C)(c1ccc(O)cc1)c1ccc(O)cc1 | inactive
c1cc2ccc3cccc4ccc(c1)c2c34 | inactive
ClC1=C(Cl)[C@]2(Cl)[C@@H]3[C@H]4C[C@H]([C@@H]5O[C@H]45)[C@@H]3[C@@]1(Cl)C2(Cl)Cl | inactive

Experiment: CCTE_Shafer_MEA_dev_burst_duration_mean: CCTE's Neural Network Formation Assay for Mean Burst Duration, Shafer Lab (AID 2284045)
Summary of the method: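 Primary rat cortical neurons on 48-well 16-electrode MEA plates, exposed from day 0 with renewal at DIV 5 and 9; spontaneous activity recorded on days 5, 7, 9, 12. Well-mean burst duration across bursting electrodes, collapsed as trapezoidal AUC; DMSO baseline.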

Structure (SMILES) | outcome
O=S(=O)(O)C(F)(F)C(F)(F)C(F)(F)C(F)(F)C(F)(F)C(F)(F)F | inactive
CCC(C)(c1ccc(O)cc1)c1ccc(O)cc1 | inactive
c1cc2ccc3cccc4ccc(c1)c2c34 | inactive
ClC1=C(Cl)[C@]2(Cl)[C@@H]3[C@H]4C[C@H]([C@@H]5O[C@H]45)[C@@H]3[C@@]1(Cl)C2(Cl)Cl | inactive

Experiment: CCTE_Shafer_MEA_dev_interburst_interval_mean: CCTE's Neural Network Formation Assay for Mean Interburst Interval, Shafer Lab (AID 2284046);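 also: well-mean interburst interval of bursting electrodes as AUC over four recording days; curve fitted for decrease in interburst interval relative to DMSO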
Summary of the method: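 Rat cortical neurons, 1.5 x 10^5 cells/well, 48-well MEA; compound from day 0 through DIV 12, media and treatment renewed DIV 5/9. Recordings DIV 5, 7, 9, 12; well-mean interburst interval → trapezoidal AUC, loss direction vs DMSO.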

Structure (SMILES) | outcome
O=S(=O)(O)C(F)(F)C(F)(F)C(F)(F)C(F)(F)C(F)(F)C(F)(F)F | inactive
CCC(C)(c1ccc(O)cc1)c1ccc(O)cc1 | inactive
c1cc2ccc3cccc4ccc(c1)c2c34 | inactive
ClC1=C(Cl)[C@]2(Cl)[C@@H]3[C@H]4C[C@H]([C@@H]5O[C@H]45)[C@@H]3[C@@]1(Cl)C2(Cl)Cl | inactive

Experiment: CCTE_Shafer_MEA_dev_inter_network_spike_interval_mean: CCTE's Neural Network Formation Assay for Mean Inter-network Spike Interval, Shafer Lab (AID 2284047)
Summary of the method: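 Primary rat cortical neurons on PEI-coated 48-well MEAs (16 electrodes/well) were exposed from plating day 0 to DIV 12, with dosing renewed at DIV 5 and 9. Recordings at DIV 5, 7, 9, 12 were collapsed by trapezoidal AUC, loss-of-signal fit vs DMSO.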

Structure (SMILES) | outcome
O=S(=O)(O)C(F)(F)C(F)(F)C(F)(F)C(F)(F)C(F)(F)C(F)(F)F | inactive
CCC(C)(c1ccc(O)cc1)c1ccc(O)cc1 | inactive
c1cc2ccc3cccc4ccc(c1)c2c34 | inactive
